GIRK2 act: Activators of human GIRK2-containing channels; P48051; HEK293 GIRK2/NPY4 cells, thallium flux fluorescence; activation (% efficacy), % for hits at 37.5 µM; 34,000 tested, under 10 active;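 active means primary screen hit, no activity in plain HEK293 cells, and in GIRK2-only cells above 5% efficacy rising with concentration; inactive means the rest, including fluorescent compounds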;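 further: efficacy is normalized control-subtracted fluorescence 15 s after thallium addition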
GluA2 TARP mod: GluA2-stargazin AMPA receptor complex modulation; O88602+P19491; HEK293 GluA2+stargazin, membrane potential dye (FDSS), glutamate EC50; hits were called plate by plate, in both directions; calls only at 30 µM; 40,000 tested, 3.5% active; AID 1259245;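 active means any of four per-well response measures lying three or more SD from its plate-wide compound average, in either direction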
Target sequence (O88602 whole entry, looked up): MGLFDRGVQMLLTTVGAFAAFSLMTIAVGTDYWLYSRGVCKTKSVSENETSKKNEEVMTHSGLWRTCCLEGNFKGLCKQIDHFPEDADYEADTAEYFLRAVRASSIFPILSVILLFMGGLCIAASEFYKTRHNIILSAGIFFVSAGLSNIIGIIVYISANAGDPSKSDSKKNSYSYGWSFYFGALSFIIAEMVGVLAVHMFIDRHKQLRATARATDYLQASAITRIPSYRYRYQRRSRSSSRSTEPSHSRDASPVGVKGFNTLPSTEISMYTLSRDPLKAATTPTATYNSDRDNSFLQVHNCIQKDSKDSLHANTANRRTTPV
Target sequence (P19491 whole entry, looked up): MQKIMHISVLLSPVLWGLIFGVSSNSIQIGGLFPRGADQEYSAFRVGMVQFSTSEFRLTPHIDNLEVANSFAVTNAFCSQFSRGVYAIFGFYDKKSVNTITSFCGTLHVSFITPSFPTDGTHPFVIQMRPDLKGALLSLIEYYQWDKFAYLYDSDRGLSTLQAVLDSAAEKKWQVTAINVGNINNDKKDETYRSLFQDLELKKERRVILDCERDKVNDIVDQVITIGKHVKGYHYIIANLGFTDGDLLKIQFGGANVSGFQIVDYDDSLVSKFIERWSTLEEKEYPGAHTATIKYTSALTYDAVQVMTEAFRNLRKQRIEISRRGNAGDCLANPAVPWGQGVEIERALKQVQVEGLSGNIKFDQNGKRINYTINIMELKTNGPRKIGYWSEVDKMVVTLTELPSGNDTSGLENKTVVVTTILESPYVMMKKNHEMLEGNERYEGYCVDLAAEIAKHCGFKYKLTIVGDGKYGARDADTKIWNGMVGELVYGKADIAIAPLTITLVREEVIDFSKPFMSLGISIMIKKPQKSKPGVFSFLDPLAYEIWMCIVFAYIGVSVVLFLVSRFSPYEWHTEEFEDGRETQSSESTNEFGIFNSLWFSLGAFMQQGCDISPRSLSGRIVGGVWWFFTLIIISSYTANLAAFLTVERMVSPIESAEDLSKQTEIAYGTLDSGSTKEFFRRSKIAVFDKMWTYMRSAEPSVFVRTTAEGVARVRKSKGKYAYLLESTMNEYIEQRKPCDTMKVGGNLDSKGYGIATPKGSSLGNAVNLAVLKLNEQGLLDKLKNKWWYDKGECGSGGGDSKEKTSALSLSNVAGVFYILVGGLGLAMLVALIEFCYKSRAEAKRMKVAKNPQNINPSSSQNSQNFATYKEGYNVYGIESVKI
Starred values were filed as active, the others as inactive; i = inactive; . = not tested or not shown; + = active, no number; ! = not active in a repeat. This excerpt belongs to a sample that is enriched for hits.

SMILES	GIRK2 act	GluA2 TARP mod
O=C(NCC1CCN(Cc2ccccc2)CC1)C(=O)Nc1ccc2c(c1)OCCO2	i	i
COc1ccc(-c2ccc(=O)n(CCCC(=O)N3CCc4ccccc43)n2)cc1OC	i	i
COc1cc(-c2nnc(NC(=O)c3ccc(C(C)=O)cc3)o2)cc(OC)c1OC	.	+
COCCn1c(=S)[nH]c2cc(C(=O)N3CCc4ccccc4C3)ccc2c1=O	i	+
COc1ccc(NS(=O)(=O)c2cccs2)cc1N1CCCC1=O	i	i
Cc1cc(=O)[nH]c(-n2nc(C3CC3)cc2NC(=O)C2(c3ccc(Cl)cc3)CCCC2)n1	i	i
CCOC(=O)c1ccccc1NC(=O)CN1CCC(c2nnc(-c3ccco3)o2)CC1	i	+
Cc1nn(C2CCS(=O)(=O)C2)c2nc(-c3ccccc3)cc(C(=O)N3CCc4ccccc43)c12 (stereo not given)	i	i
CCc1c(C)nc(SCC(=O)Nc2cc(C(F)(F)F)ccc2Cl)[nH]c1=O	.	+
CCCN(CCC)S(=O)(=O)c1ccc(C(=O)Nc2nnc(-c3cc(C)n(C)n3)o2)cc1	i	i
Cc1ccc(N2CCN(C(=O)Nc3cccc(C(F)(F)F)c3)CC2)nn1	.	i
COc1ccc(CCN2CC(=O)N(c3ccccc3)C3CS(=O)(=O)CC32)cc1OC (stereo not given)	i	i
COc1cccc(C(=O)NCCS(=O)(=O)N2CCC3(CC2)OCCO3)c1	.	+
COc1cc(OC)cc(C(=O)Oc2c(S(=O)(=O)c3ccc(C)cc3)c(C)nn2C(C)(C)C)c1	.	+
O=C(Cc1c[nH]c2ccccc12)N1CCN(c2cc(-c3cccnc3)[nH]n2)CC1	i	.
COc1cccc(C(CNC(=O)COc2ccc(C)cc2)N2CCOCC2)c1 (stereo not given)	.	i
O=c1[nH]c2c(s1)C1c3ccccc3OC3CCCC(S2)C31 (stereo not given)	.	+
CC(=O)N1CC(C(=O)Nc2ccc3c(c2)OCO3)C1	i	i
COc1ccc(CCNC(=O)CC2NCCNC2=O)cc1OC (stereo not given)	.	i
COc1ccc(S(=O)(=O)N2CCC(C(=O)Nc3nc(-c4ccc(C)cc4)cs3)CC2)cc1	i	i
O=C(CCCn1c(SCc2cccc([N+](=O)[O-])c2)nc2ccccc2c1=O)N1CCCC1	i	+
COC(=O)c1ccc(COC(=O)c2ccc(F)cc2)cc1	.	i
Cc1cc(Nc2ccccc2)nc(N2CCN(C(=O)c3ccc4c(c3)OCO4)CC2)n1	.	i
Cn1c(=O)c2c(nc(NCc3ccccc3)n2CC(=O)N=Nc2c(O)[nH]c3ccccc23)n(C)c1=O	.	+
Cc1cc(C(C)(C)C)cc(S(=O)(=O)Nc2c(C)n(C)n(-c3ccccc3)c2=O)c1C	.	+
SMILES	GIRK2 act	GluA2 TARP mod
O=C(CCSc1ccccc1)Nc1cc(-c2cccs2)nn1CCO	i	+
O=C(NCC1CCN(c2ccccn2)CC1)C(=O)Nc1ccc2c(c1)OCO2	i	i
COC(=O)Nc1nc(CC(=O)Nc2cc(OC)c(OC)c(OC)c2)cs1	i	.
CSc1ccc(CC(=O)Nc2ccc([N+](=O)[O-])cc2)cc1	.	+
Cn1cccc1C(O)CNC(=O)Nc1cccc(C(F)(F)F)c1 (stereo not given)	i	i
COc1ccc(/C=C2\Oc3cc(O)ccc3C2=O)cc1OC	.	+
Cc1ccc(Cl)cc1NC(=O)Cn1c(=O)n(C2CC2)c(=O)c2nscc21	i	+
COCCn1c(SCC(=O)c2c(C)[nH]c3ccccc23)nc2cc(C(=O)NC(C)C)ccc2c1=O	.	+
CCOc1ccccc1C(=O)NCC(O)(c1ccccc1)C1CC1 (stereo not given)	.	+
COc1cn(CC(=O)NC2CCCC2)c(CSc2ccc(C)cc2)cc1=O	i	i
CCOC(=O)C(C)Sc1ccnc2c1c(=O)n(C)c(=O)n2C (stereo not given)	i	i
COc1cc(S(=O)(=O)Nc2cc(Cl)ccc2O)ccc1Cl	i	+
COC(=O)Cn1c(=NC(=O)c2cc(C)no2)sc2cc(F)cc(F)c21	i	i
Cc1cnc2c(c1SCC(=O)N1CCCCC1)c(=O)n(C)c(=O)n2C	i	i
COc1ccc(OC)c(-c2cc(C(=O)NCCn3nc(-c4cccnc4)ccc3=O)[nH]n2)c1	i	.
O=C(c1cccs1)N(CCCn1ccnc1)c1nc2ccccc2s1	i	i
COc1ccc(Cl)cc1S(=O)(=O)N1CCCCCC1	.	+
COc1cc(C)ccc1OCC(=O)N1CCN(c2ccc3nncn3n2)CC1	i	i
CCc1ccc(Oc2cc(N3CCC(C(=O)NCc4ccccc4F)CC3)ncn2)cc1	i	+
CSc1ncccc1C(=O)N1CCC(CNC(=O)c2ccccc2F)CC1	i	+
Cc1c(C)n2c3c(=O)n(C)c(=O)n(C)c3nc2n1CCCN1CCOCC1	i	+
O=C(c1cccs1)N(C(=O)N1CCCCC1)c1cccc(Cl)c1	i	i
COc1ccc(CCC(=O)NCCOc2cccc(C(F)(F)F)c2)cc1	i	i
COc1ccc(C)cc1NC(=O)C(=O)NCC1(O)CCOCC1	i	i
COc1cccc(N2CC(C(=O)N3CCC(Cn4nc(C)cc4C)CC3)CC2=O)c1 (stereo not given)	i	i
SMILES	GIRK2 act	GluA2 TARP mod
COc1ccc(S(=O)(=O)N2CCCc3cc(NC(=O)C(C)(C)C)ccc32)cc1	.	+
O=C(Nc1ccc(F)c([N+](=O)[O-])c1)c1ccc(=O)n(Cc2cccc([N+](=O)[O-])c2)c1	i	i
Cc1c(Cl)ccc2sc(N(CCCN(C)C)C(=O)c3ccn(C)n3)nc12	i	i
Cc1cccc(C(=O)NCCCn2nc(-c3ccc(Cl)cc3)ccc2=O)c1	i	i
CCOC(=O)N1CCc2nc(NC(=O)c3cccs3)sc2C1	i	i
CN(C)S(=O)(=O)c1ccc(C(=O)N2CC(c3nc(-c4cccc(C(F)(F)F)c4)no3)C2)cc1	i	.
CC(C)c1cc(=O)n(CC(=O)Nc2nc3c(s2)CCCC3)cn1	i	i
CCN(CC)C(=O)Cn1cc(C(=O)C(=O)N(Cc2ccccc2)C(C)C)c2ccccc21	.	+
CCOC(=O)Cn1c(-c2ccccc2)cn2c3c(=O)n(C)c(=O)n(C)c3nc12	.	i
O=C(NCCCN1CCCC1=O)C(=O)Nc1ccc(F)c([N+](=O)[O-])c1	i	i
Cc1ccc2oc(C(=O)Nc3nccs3)c(C)c2c1	.	i
CC1CC(C)CN(S(=O)(=O)c2ccc(C(=O)Nc3ccc4ncsc4c3)cc2)C1 (stereo not given)	i	+
CN1CCOc2ccc(NC(=O)c3ccno3)cc2C1=O	i	i
COc1ccc(-c2ccc(C)c(NS(=O)(=O)c3ccc(NC(=O)C(C)C)cc3)c2)nn1	i	+
CC(C)C(=O)Nc1ccc(SCC(=O)Nc2ccc(Cl)c(Cl)c2)nn1	i	i
COc1ccc(-c2nnc(NC(=O)C3CCCN3S(C)(=O)=O)o2)c(OC)c1 (stereo not given)	i	i
COC(=O)c1cccc(NS(=O)(=O)c2ccc(F)cc2)c1C	.	i
